Experimental data taken from the supplement of paper PMC7411054.
Structures can show the parent of a compound that is named as a salt.

Experiments:
Assay in all cases: lowest phenotypically active concentration; higher = less potent
Conditions in all cases: treatment time: 24 h
HepG2-ACTB-RAB5A = tested on: HepG2-ACTB-RAB5A
Procedure, shortened: (§1)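 Fifteen gene-edited A549, HepG2 and WPMY1 reporter lines (BFP segmentation plus GFP and RFP/FusionRed markers) were treated at 0.3, 1, 3 or 9 µM for 24 h, four wells each, then imaged live. Live-cell features per well were normalised to DMSO control wells. Deviation required ≥3 of 4 wells beyond the 95th percentile of DMSO Euclidean distances, and reproducibility required median replicate Pearson correlation above the 95th percentile of non-replicates. Phenotypic activity needed both criteria.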

HepG2-CANX-COX4 = tested on: HepG2-CANX-COX4
Procedure, shortened: as §1

HepG2-GM130-SQSTM1 = tested on: HepG2-GM130-SQSTM1
Procedure, shortened: as §1

HepG2-TP53BP1-CLTA = tested on: HepG2-TP53BP1-CLTA
Procedure, shortened: as §1

HepG2-TUBA1B-RELA = tested on: HepG2-TUBA1B-RELA
Procedure, shortened: as §1

WPMY1-ACTB-RAB5A = tested on: WPMY1-ACTB-RAB5A
Procedure, shortened: as §1

WPMY1-CANX-COX4 = tested on: WPMY1-CANX-COX4
Procedure, shortened: as §1

WPMY1-GM130-SQSTM1 = tested on: WPMY1-GM130-SQSTM1
Procedure, shortened: as §1

WPMY1-TP53BP1-CLTA = tested on: WPMY1-TP53BP1-CLTA
Procedure, shortened: as §1

WPMY1-TUBA1B-RELA = tested on: WPMY1-TUBA1B-RELA
Procedure, shortened: as §1

Structure (SMILES) | lowest phenotypically active concentration (HepG2-ACTB-RAB5A) [µM] | lowest phenotypically active concentration (HepG2-CANX-COX4) [µM] | lowest phenotypically active concentration (HepG2-GM130-SQSTM1) [µM] | lowest phenotypically active concentration (HepG2-TP53BP1-CLTA) [µM] | lowest phenotypically active concentration (HepG2-TUBA1B-RELA) [µM] | lowest phenotypically active concentration (WPMY1-ACTB-RAB5A) [µM] | lowest phenotypically active concentration (WPMY1-CANX-COX4) [µM] | lowest phenotypically active concentration (WPMY1-GM130-SQSTM1) [µM] | lowest phenotypically active concentration (WPMY1-TP53BP1-CLTA) [µM] | lowest phenotypically active concentration (WPMY1-TUBA1B-RELA) [µM]
COc1cc([C@@H]2c3cc4c(cc3[C@@H](O[C@@H]3O[C@@H]5CO[C@@H](c6cccs6)O[C@H]5[C@H](O)[C@H]3O)[C@H]3COC(=O)[C@H]23)OCO4)cc(OC)c1O [teniposide] | ≤ 0.3 | ≤ 0.3 | ≤ 0.3 | ≤ 0.3 | ≤ 0.3 | ≤ 0.3 | ≤ 0.3 | ≤ 0.3 | ≤ 0.3 | ≤ 0.3
O=C(NCc1cccc(O)c1)Nc1nc(-c2ccncc2)cs1 [RKI 1447 dihydrochloride] | ≤ 0.3 | ≤ 0.3 | ≤ 0.3 | ≤ 0.3 | ≤ 0.3 | ≤ 0.3 | ≤ 0.3 | ≤ 0.3 | ≤ 0.3 | ≤ 0.3
Cn1cc(-c2[nH]c3cc(NC(=O)[C@H](N)C4CCCCC4)cc4c3c2C=NNC4=O)cn1 | 1 | 3 | 1 | 3 | 1 | ≤ 0.3 | ≤ 0.3 | ≤ 0.3 | ≤ 0.3 | ≤ 0.3
Cc1ccc(/C(=C/CN2CCCC2)c2cccc(/C=C/C(=O)O)n2)cc1 [acrivastine] | 3 | 9 | 3 | 9 | 1 | 1 | 1 | 1 | 9 | 1
CC(=O)O[C@@]12CO[C@@H]1C[C@H](O)[C@@]1(C)C(=O)[C@H](O)C3=C(C)[C@@H](OC(=O)[C@H](O)[C@@H](NC(=O)OC(C)(C)C)c4ccccc4)C[C@](O)([C@@H](OC(=O)c4ccccc4)[C@H]21)C3(C)C [Docetaxel] | ≤ 0.3 | ≤ 0.3 | ≤ 0.3 | ≤ 0.3 | ≤ 0.3 | ≤ 0.3 | ≤ 0.3 | ≤ 0.3 | ≤ 0.3 | ≤ 0.3
CC(=O)c1c(C)c2cnc(Nc3ccc(N4CCNCC4)cn3)nc2n(C2CCCC2)c1=O | ≤ 0.3 | ≤ 0.3 | ≤ 0.3 | ≤ 0.3 | ≤ 0.3 | 9 | 3 | 9 | 9 | 9
COc1cc2c(cc1-c1c(C)noc1C)ncc1[nH]c(=O)n([C@H](C)c3ccccn3)c12 [I-BET 151 dihydrochloride] | 1 | 3 | 3 | 3 | 3 | 3 | 3 | 3 | 3 | 3
CN[C@H]1CC[C@@H](c2ccc(Cl)c(Cl)c2)c2ccccc21 [sertraline] | 3 | 9 | 3 | 3 | 3 | 3 | 3 | 3 | 3 | 3
Cc1cn(CCN2CCN(c3ccccc3-c3cc(C#N)cc(C(=O)NCCCN4CCCC4)c3)CC2)c2ccccc12 | 1 | 9 | 3 | 3 | 3 | 3 | 3 | 3 | 3 | 3
NC(=O)Nc1cc(-c2cccc(F)c2)sc1C(=O)N[C@H]1CCCNC1 [AZD 7762 hydrochloride] | ≤ 0.3 | 1 | ≤ 0.3 | ≤ 0.3 | ≤ 0.3 | ≤ 0.3 | ≤ 0.3 | 1 | ≤ 0.3 | ≤ 0.3
Cc1cc(Nc2cc(N3CCN(C)CC3)nc(Sc3ccc(NC(=O)C4CC4)cc3)n2)[nH]n1 | ≤ 0.3 | ≤ 0.3 | ≤ 0.3 | ≤ 0.3 | ≤ 0.3 | ≤ 0.3 | ≤ 0.3 | ≤ 0.3 | ≤ 0.3 | ≤ 0.3
C/C=C1\NC(=O)[C@H]2CSSCCC=C[C@H](CC(=O)N[C@H](C(C)C)C(=O)N2)OC(=O)[C@H](C(C)C)NC1=O | ≤ 0.3 | ≤ 0.3 | ≤ 0.3 | ≤ 0.3 | ≤ 0.3 | ≤ 0.3 | ≤ 0.3 | ≤ 0.3 | ≤ 0.3 | ≤ 0.3
O=C(CCCc1ccc(-c2ccccc2F)cc1)Nc1ccc(O)cc1 | 3 | 3 | 3 | 9 | 3 | 1 | 1 | 1 | 1 | 1
O=C(NC(NC(=S)Nc1ccc(F)c([N+](=O)[O-])c1)C(Cl)(Cl)Cl)C(c1ccccc1)c1ccccc1 (stereo not given) | 9 | 9 | 9 | 9 | 9 | 9 | 9 | 9 | 9 | 9
Nc1ccn([C@@H]2O[C@H](CO)[C@@H](O)[C@@H]2O)c(=O)n1 [cytarabine] | ≤ 0.3 | ≤ 0.3 | ≤ 0.3 | ≤ 0.3 | ≤ 0.3 | ≤ 0.3 | 1 | 1 | ≤ 0.3 | ≤ 0.3
CNC(=O)Nc1ccc(-c2nc(N3CC4CCC(C3)O4)c3cnn(C4CCC5(CC4)OCCO5)c3n2)cc1 | ≤ 0.3 | ≤ 0.3 | ≤ 0.3 | ≤ 0.3 | ≤ 0.3 | ≤ 0.3 | ≤ 0.3 | ≤ 0.3 | ≤ 0.3 | ≤ 0.3
COc1cc(/C=C/C(=O)N2CCC=CC2=O)cc(OC)c1OC [Piperlongumine] | 3 | 3 | 3 | 9 | 3 | 9 | 9 | 3 | 9 | 9
Cc1ccc([N+](=O)[O-])cc1S(=O)(=O)N(C)/N=C/c1cnc2ccc(Br)cn12 | ≤ 0.3 | ≤ 0.3 | ≤ 0.3 | ≤ 0.3 | ≤ 0.3 | ≤ 0.3 | ≤ 0.3 | ≤ 0.3 | ≤ 0.3 | ≤ 0.3
O=C(CCCCCCC(=O)Nc1ccccc1)NO | 1 | 1 | ≤ 0.3 | 3 | 1 | 1 | ≤ 0.3 | 1 | 1 | 1
